The full ranking holds about 68,000 sequences; the median of “fluorescence intensity (a.u.)” is about 9,100, and the highest 2% start at about 16,000. The entries come from a sample that favours the highest values as a whole.

The target of this assay is OsWRKY34 (Oryza sativa, UniProt Q0JBA9 1-250). The assay can be described thus: protein-binding microarray (RPBM); PBS, 2% BSA, 51.3 ng/ul salmon testes DNA, 50 uM zinc acetate, 200 nM TF, 25 C, 1 h; high values mean tight binding. The note with it: protein: recombinant; tags: N-terminal polyhistidine and DsRed monomer fusion (pET32a); label: CyDye5-dUTP incorporated in the synthesized complementary strand; 3' TTTTT single-stranded linker to array surface; dsDNA, one strand shown. The method in brief: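 Binding signal is defined as the fluorescence intensity of each feature in arbitrary units, read on an Axon 4000B scanner. Transcription factors with N-terminal polyhistidine and DsRed fusions came from E. coli BL21-CodonPlus and were purified on Ni–NTA. They were incubated at 200 nM for 1 h at 25 °C on a custom Agilent array that had been made double-stranded with Cy5-dUTP, with 50 µM zinc acetate present, and the array was washed.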
OsWRKY34, sequence (Q0JBA9 entry or part of it): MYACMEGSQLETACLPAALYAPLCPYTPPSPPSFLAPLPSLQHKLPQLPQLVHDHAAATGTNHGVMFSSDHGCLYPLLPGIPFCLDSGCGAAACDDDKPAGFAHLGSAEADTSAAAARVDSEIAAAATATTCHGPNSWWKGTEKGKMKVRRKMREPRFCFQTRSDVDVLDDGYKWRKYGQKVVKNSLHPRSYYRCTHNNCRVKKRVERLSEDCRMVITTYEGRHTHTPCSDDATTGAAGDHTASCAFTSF
“GCGCGCGCCGGCCTCCGTCTTCCTCCGCGGGTGCGCCACCCGGAGTCACCTAGTGCAG”: the binding signal is 10400 fluorescence intensity (a.u.).

With “CTCACGCGCTGCACCGCCGATACCCCACCCGCTGCTAGTTCGGAGTCACCTAGTGCAG”, the binding signal was 8670 fluorescence intensity (a.u.).

In the case of “AGCGAGCGACGGGCGGGGCGGAGCGGGGCGGGGCTGCATTCGGAGTCACCTAGTGCAG”, the binding signal was 16700 fluorescence intensity (a.u.).

Regarding “CTGGGTGTGGGTGTGGGTCTGGGTCTGGGTGGAAGAGGAACGGAGTCACCTAGTGCAG”, the binding signal was 21200 fluorescence intensity (a.u.).

Regarding “AACTTGAGCGTTGACCGCTTTGACTCCTCTTCTTTCTCCACGGAGTCACCTAGTGCAG”, the binding signal is 24900 fluorescence intensity (a.u.).

Regarding “GCTGTGGGTAGGCCGGCGCCGCCGGCCGACGGGTGGGGAGCGGAGTCACCTAGTGCAG”, the binding signal was 8420 fluorescence intensity (a.u.).

As for “CCGTTGACTTTTTAGTACGTGTTTGATTCATTCTTAAATACGGAGTCACCTAGTGCAG”, the binding signal is 16200 fluorescence intensity (a.u.).

For the sequence “TACTACACTATTAATATATGGTCCAACCTGTCATACACACCGGAGTCACCTAGTGCAG”, the binding signal was 10700 fluorescence intensity (a.u.).

“TATTTGATGCCGTTGACTTTTTTAAATATGTTTGACCGTTCGGAGTCACCTAGTGCAG”: the binding signal was 20900 fluorescence intensity (a.u.).

“CCCTAAATATTTGACGCCGTTGACTTTTTTAAATATGTTTCGGAGTCACCTAGTGCAG”: the binding signal is 27300 fluorescence intensity (a.u.).

Regarding “ATACCCGTCTTTTCCTTCCCTTTCATCAATTGCCTCTTGTCGGAGTCACCTAGTGCAG”, the binding signal is 11500 fluorescence intensity (a.u.).

For “CTCAACCTCTCGGTCGTCGGCCTCGTCCTCCGGGCCGGCACGGAGTCACCTAGTGCAG”, the binding signal is 12000 fluorescence intensity (a.u.).

As for “TTTCAGGTTTTGCATTTCACACCTCTGTCGTCATACTTGACGGAGTCACCTAGTGCAG”, the binding signal is 17800 fluorescence intensity (a.u.).

As for “TTTTGCCCTTTTTCTCTCGCCAGCTCGGACCCGTCGTGACCGGAGTCACCTAGTGCAG”, the binding signal is 8730 fluorescence intensity (a.u.).

“TTTACATTCATTTCTCTATACGAGCATGGGCCGCACTATACGGAGTCACCTAGTGCAG”: the binding signal is 9830 fluorescence intensity (a.u.).

As to “AGCGCTACTCCACATCTGTTTGCTCGTGCTCTCCGGATCTCGGAGTCACCTAGTGCAG”, the binding signal was 8550 fluorescence intensity (a.u.).

As for “ACCAACCAACCACTGCTCTCGCCGCGCCGTCCTCTTCATCCGGAGTCACCTAGTGCAG”, the binding signal is 18200 fluorescence intensity (a.u.).

For “CGCCTCCGCCTCCGTCGACTCCGCGCCTCCGCCGCCACCCCGGAGTCACCTAGTGCAG”, the binding signal was 15100 fluorescence intensity (a.u.).

As to “AAAGGAATGGCCCAAATAAACAAGTTTTTTCCTAAAATAACGGAGTCACCTAGTGCAG”, the binding signal was 63000 fluorescence intensity (a.u.).

Regarding “TTTTTTTTACCGGCCTAGTTGACCACCAACCAAGCAGTACCGGAGTCACCTAGTGCAG”, the binding signal is 10100 fluorescence intensity (a.u.).

“GTGGTCCAATCACCCTTTGACCCTTCGCCTCCGTGGCGCCCGGAGTCACCTAGTGCAG”: the binding signal is 8500 fluorescence intensity (a.u.).

“CATGTTGTTCTGTTTGATGTTGCCCACTACGGTCTTTAGTCGGAGTCACCTAGTGCAG”: the binding signal was 10900 fluorescence intensity (a.u.).

In the case of “GCTTGGTCTATAAGTTGCTGCTCTGCCCTGCTCGGCCTCACGGAGTCACCTAGTGCAG”, the binding signal is 12000 fluorescence intensity (a.u.).

As for “GAGGCCGGGGTCGGGGCGAGCGAGGCGAGAGGGGAGGAGGCGGAGTCACCTAGTGCAG”, the binding signal is 8910 fluorescence intensity (a.u.).

“CCAGGAGGGTGAGCTTGATGCAGGGGCGGGTGCGGGCGAGCGGAGTCACCTAGTGCAG”: the binding signal was 12500 fluorescence intensity (a.u.).

On to “TCTACGCCGCCGGCGGCGGCGGCGGCGGCAACTGCGGCGCCGGAGTCACCTAGTGCAG”, for which the binding signal was 47800 fluorescence intensity (a.u.).

With “TCCGTTCCATCGTAATCCTTCTCCGATCCGAATTTGCTTCCGGAGTCACCTAGTGCAG”, the binding signal was 9120 fluorescence intensity (a.u.).

Regarding “ATCCCAATCCATGATCCAGCCATTCATCATCTGCATATATCGGAGTCACCTAGTGCAG”, the binding signal was 9790 fluorescence intensity (a.u.).

“CTCGCCTCGCCGCCTTTTCTTCGCCATCTTTTTCGATTTCCGGAGTCACCTAGTGCAG”: the binding signal was 18800 fluorescence intensity (a.u.).

On to “ATGACGCCGTTGACTTTTTGTCCAACGACCATTCATTTTACGGAGTCACCTAGTGCAG”, for which the binding signal is 31300 fluorescence intensity (a.u.).

Regarding “CGCTCTCTTGTTGACCACCTCGCGTTGCACTGGGCCAGCCCGGAGTCACCTAGTGCAG”, the binding signal was 9490 fluorescence intensity (a.u.).

Regarding “CGCTGCGCTGCCGGTCCATTTCTAGAAGCCCTCGCGCTCCCGGAGTCACCTAGTGCAG”, the binding signal is 9130 fluorescence intensity (a.u.).

Turning to “TCTCGATCTCCCCGCCTATTTATGCTCGTCTCGTCACCCGCGGAGTCACCTAGTGCAG”, the binding signal is 8140 fluorescence intensity (a.u.).

With “AACTCATCTGACAGTGATCCATCGTCCTTTTTCTTTGACTCGGAGTCACCTAGTGCAG”, the binding signal was 10100 fluorescence intensity (a.u.).

As to “AATTGGGTTCGAATTTTTCTCTGGTTCGCTTGTGATTTTGCGGAGTCACCTAGTGCAG”, the binding signal is 8240 fluorescence intensity (a.u.).

For the sequence “CTCATCTCACCCGTCACTACTGCACTGCGCACCATTGCCGCGGAGTCACCTAGTGCAG”, the binding signal was 8540 fluorescence intensity (a.u.).

For “ATCATCGTTCACCCGCATTTCATCTACTTCAATCTACATTCGGAGTCACCTAGTGCAG”, the binding signal is 9810 fluorescence intensity (a.u.).

With “AATGCAACCATTAAGTTGTCGTTTAGTTGACTTTGTCTACCGGAGTCACCTAGTGCAG”, the binding signal was 8690 fluorescence intensity (a.u.).

“CTAGTCCTTCGTTTGAGTCCTTATATAACATTGATAGTACCGGAGTCACCTAGTGCAG”: the binding signal is 8500 fluorescence intensity (a.u.).

“TTTATACATGGTTTGTGTTTTTCTCACTTTGGGTTGGGGACGGAGTCACCTAGTGCAG”: the binding signal was 18000 fluorescence intensity (a.u.).

As for “ACTCCCTCCGTTTCAAAATGTTTGACATCATTGACTTTTTCGGAGTCACCTAGTGCAG”, the binding signal is 11100 fluorescence intensity (a.u.).

“TTTTGTGGTATTTTAAACATGGTTTATATTTCTTATATTTCGGAGTCACCTAGTGCAG”: the binding signal was 9830 fluorescence intensity (a.u.).

As to “GAGCTTTGCGCTGGGTGGGCTTGCATTTTTGGGTCTACCGCGGAGTCACCTAGTGCAG”, the binding signal was 21500 fluorescence intensity (a.u.).

As to “AGTTGATCGCGGTCAAATCGTCACGTTAGTTGAACCCGGTCGGAGTCACCTAGTGCAG”, the binding signal was 8260 fluorescence intensity (a.u.).

In the case of “ACTTTTTAAAACATGTTTGACCGTTCATCTTATTCAAAAACGGAGTCACCTAGTGCAG”, the binding signal is 8410 fluorescence intensity (a.u.).

In the case of “TTGTGTGTGCGTTTGTGATTGCGTCGGTCGGTTTCAGTTCCGGAGTCACCTAGTGCAG”, the binding signal was 17500 fluorescence intensity (a.u.).

Source of the values: article PMC7819943, “Rice protein-binding microarrays: a tool to detect cis-acting elements near promoter regions in rice”.
